Experimental data from PubChem BioAssay (NCI).
About 83,000 compounds went through this panel and 20% of them were active in at least one assay; those are over-represented in the sample as a whole.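 Single-concentration screen, 48 h exposure, 96-well plates. Endpoint: percent growth. Below 10 = active.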 Values without a mark were called inactive. Calls of active or inactive are those of the source.

Experiments:
Assay in all cases: NCI-60 one-dose screen, 48 h (100 = growth as untreated, 0 = no growth, -100 = all killed)
Conditions in all cases: 10 µM unless noted
EKVX NSCLC = test system: EKVX NSCLC
SN12C renal = test system: SN12C renal
TK-10 renal = test system: TK-10 renal
ACHN renal = test system: ACHN renal
CAKI-1 renal = test system: CAKI-1 renal
A498 renal = test system: A498 renal
CCRF-CEM leukemia = test system: CCRF-CEM leukemia
MOLT-4 leukemia = test system: MOLT-4 leukemia
SR leukemia = test system: SR leukemia
UO-31 renal = test system: UO-31 renal

Row | SMILES | growth (EKVX NSCLC) [%] | growth (SN12C renal) | growth (TK-10 renal) | growth (ACHN renal) | growth (CAKI-1 renal) | growth (A498 renal) | growth (CCRF-CEM leukemia) | growth (MOLT-4 leukemia) | growth (SR leukemia) | growth (UO-31 renal)
1 | Cc1ccc(N=NC2C(=O)N(c3ccc(Cl)cc3)N(c3ccc(Cl)cc3)C2=O)cc1 | 94.1 | 96.4% | 132% | 95% | 92.4% | 88.6% | 96.3% | 100% | 120% | –
2 | OC(CNC1CCCCC1)Cn1c2ccc(I)cc2c2cc(I)ccc21 (centres undefined) | – | 70.1% | 94.6% | 75.4% | 63.9% | 87.8% | 78.1% | 68.2% | 68.1% | 47.7%
3 | CCOc1ccc(-c2nonc2NC(=O)c2cccc(C)c2)cc1OCC | – | 70.2% | 79.2% | 83.9% | 59.8% | 39.4% | 23.1% | 4.22% (active) | -34.7% (active) | 70%
4 | CN(C)CCCNCc1ccc(-c2ccc(F)c(Cl)c2)o1 | – | 60.2% | 42.8% | 30.1% | 37.5% | 78.2% | 1.99% (active) | -4.5% (active) | -22.9% (active) | 16.7%
5 | CCOC(=O)c1cnc2c(C)cccc2c1Nc1ccc(C(C)=O)cc1 | – | 29.9% | 10.7% | 17.7% | 12% | 46.5% | 1.73% (active) | -4.17% (active) | -28.5% (active) | 13.3%
6 | Clc1ncccc1Nc1ccc2nnc(-c3ccncc3)n2n1 | – | 100% | 112% | 101% | 91.8% | 116% | 91.2% | 93.4% | – | 75%
7 | COc1ccc(-c2nc(-c3ccccn3)c(-c3ccccn3)n2CC(C)C)cc1OC1CCCC1 | – | 8.15% (active) | 28.5% | 16.8% | 10.5% | -14.3% (active) | 1.08% (active) | -31.7% (active) | – | -13.8% (active)
8 | NC(CCl)=NCCC[C@H](N)C(=O)O | – | 93.3% | 96.7% | 105% | 97.2% | 102% | 94.6% | 104% | – | 85.2%
9 | O=c1oc2ccc(-c3ccc(F)cc3F)cc2c(=O)n1-c1cccc(C(F)(F)F)c1 | – | 4.72% (active) | 11.6% | 6.31% (active) | -12.6% (active) | -42.6% (active) | 10.4% | 1.99% (active) | – | 1.41% (active)
10 | Nc1ccn(C2O[C@H](CO)[C@@H](O)[C@H]2O)c(=O)n1 (some centres undefined) | – | 54.9% | 125% | 79.5% | 91.3% | 106% | 29.2% | 57.1% | 2.99% (active) | 100%
11 | Cc1ccc(S(=O)c2ccc([N+](=O)[O-])c3nonc23)cc1 (centres undefined) | – | 126% | 72.3% | 72.4% | 90.5% | 84.3% | 1.61% (active) | -3.44% (active) | -8.16% (active) | 97.9%
12 | COc1cc(CNC(=O)c2ccsc2Nc2ccnc(C(F)(F)F)c2)ccc1O | – | 94.6% | 99.8% | 98.2% | 95.7% | 93% | 83.7% | 85.4% | – | 82.7%
13 | O=C1NC(=S)NC(=O)C1=Cc1cn(Cc2cn(Cc3cccc4ccccc34)nn2)c2ccccc12 | – | 94.4% | 134% | 96% | 80.3% | 83.7% | 98.7% | 96.2% | – | 67.7%
14 | O=NN(Cc1cccnc1)C(=O)NC1CCCCC1 | – | 98.9% | 114% | 96.5% | 93.9% | 103% | 102% | 111% | 99.7% | 90%
15 | NC1(N2SC(S)=C3CCCC=C32)CCCCC1 | – | 104% | 99.5% | 102% | 97% | 101% | 105% | 87% | 86.9% | 78.6%
16 | COc1ccc(C(=O)C2CC2c2ccc(Cl)cc2)cc1 (centres undefined) | – | 85% | 103% | 78.6% | 87.9% | 114% | 9.89% (active) | 41.2% | – | 64.4%

Row | SMILES | growth (EKVX NSCLC) [%] | growth (SN12C renal) | growth (TK-10 renal) | growth (ACHN renal) | growth (CAKI-1 renal) | growth (A498 renal) | growth (CCRF-CEM leukemia) | growth (MOLT-4 leukemia) | growth (SR leukemia) | growth (UO-31 renal)
17 | O=C(Nc1ccc(F)c(Cl)c1)Nc1ccc(Cl)c(Cl)c1 | – | 75.8% | 101% | 96% | 76.1% | 69.6% | 64.8% | 43.9% | 10.2% | 79.2%
18 | CC(=O)Nc1nc2c(s1)CCc1c-2cn(S(=O)(=O)c2ccccc2)c1-c1ccccc1 | – | 76.8% | 85.9% | 69.1% | 56.9% | 88.1% | 43.1% | 48.2% | – | 41.2%
19 | CC(=O)c1ccc(NC(=O)Nc2ccc(S(=O)(=O)Nc3ccc(Cl)nn3)cc2)cc1 | – | 97.9% | 119% | 103% | 93% | 84% | 116% | 104% | – | 78.5%
20 | COc1nccc2cc3c(=O)n4c(cc5ccccc54)c(=O)n3c12 | – | 95.7% | 131% | 96% | 92.5% | 108% | 96.5% | 86.3% | – | 53.4%
21 | O=c1oc2ccc(Cl)cc2c(=O)n1-c1cc(C(F)(F)F)cc(C(F)(F)F)c1 | – | 1.28% (active) | 0.337% (active) | 3.99% (active) | -24.7% (active) | -68.8% (active) | 5.13% (active) | -16.9% (active) | – | 6.17% (active)
22 | COc1ccc(OC)c(N(CCN2C(=O)c3ccccc3C2=O)C(=O)CCl)c1 | – | 90.5% | 110% | 78.8% | 29.9% | 72.4% | -57.4% (active) | 54.6% | -48.6% (active) | -92.1% (active)
23 | Cc1ccc(C(=O)c2oc3ccc4c(C)cc(=O)oc4c3c2C)cc1 | – | 30.5% | 27.2% | 32.9% | 15.2% | 32.3% | 17.1% | 7.13% (active) | 12.7% | 9.48% (active)
24 | O=c1oc2ccc(F)cc2c(=O)n1-c1ccc(I)cc1F | – | -3.72% (active) | 0.748% (active) | 1.58% (active) | -19.2% (active) | -61.4% (active) | 12% | -0.279% (active) | – | 2.62% (active)
25 | O=C(Nc1ccc(Br)cc1F)c1cc(I)ccc1O | – | 5.88% (active) | 12.9% | 6.1% (active) | -16.8% (active) | -40.9% (active) | 11.9% | 6.68% (active) | – | 2.04% (active)
26 | Nc1ncnc(N)c1NC(=O)c1ccc(OCc2ccccc2)cc1 | – | 98.9% | 99.3% | 99.9% | 99.3% | 98% | 98.5% | 96.8% | 94% | 88.1%
27 | O=C(Nc1nc2c(s1)CCc1c-2c(Br)n(Cc2ccccc2)c1Br)c1ccccc1 | – | 87.7% | 54.9% | 46.8% | 67.4% | 75% | 77% | 83.1% | – | 57.6%
28 | COc1ccc(-c2nc(-c3ccccc3)c(-c3ccccc3)[nH]2)cc1OC1CCCCC1 | – | 81.6% | 115% | 68.9% | 71.7% | 68.2% | 91.6% | 79.4% | – | 59.3%
29 | COc1ccc(C(=O)Nc2ccc3nc(N4CCCCC4)cc(C)c3c2)cc1OC | – | 88.8% | 104% | 94.9% | 88.4% | 35.5% | 54.8% | 49% | – | 98.7%
30 | CCOc1cc(Cl)c(C(C)NC(=O)c2cccc(OC)c2)cc1OCC (centres undefined) | – | -23.3% (active) | -62.4% (active) | -73.3% (active) | -39.1% (active) | 26.2% | -24.5% (active) | -10.2% (active) | – | -92.5% (active)
31 | CCOC(=O)c1cc2c(n1Cc1ccccc1)-c1oncc1CCC2 | – | 82.2% | 114% | 83.8% | 74% | 74.7% | 66.4% | 72% | – | 62.5%
32 | COc1cc(C(C)n2cc(-c3ccccc3)nn2)ccc1OC1CCCC1 (centres undefined) | – | 75.2% | 71.8% | 53.4% | 49.6% | 55.6% | 53.5% | 48.6% | – | 50.9%
